Consider 39 compounds from PubChem BioAssay (NCATS).

Where “and” joins values, the source holds several entries; their conditions need not be identical. Equal values may be shown once. Records with an inconclusive call do not appear. A number with no mark means an inactive call. Calls of active or inactive are those of the source. Calls come from the whole dose curve; as a rule, active = well fitted activation curve with a large enough effect; inconclusive = small, poorly fitted or top-dose-only effect; inactive = no such curve, though single readings can be large or run the other way.
Potency is the fitted concentration of half-maximal effect.

Sequence of Cellular tumor antigen p53 (Homo sapiens) (P04637 whole entry, looked up): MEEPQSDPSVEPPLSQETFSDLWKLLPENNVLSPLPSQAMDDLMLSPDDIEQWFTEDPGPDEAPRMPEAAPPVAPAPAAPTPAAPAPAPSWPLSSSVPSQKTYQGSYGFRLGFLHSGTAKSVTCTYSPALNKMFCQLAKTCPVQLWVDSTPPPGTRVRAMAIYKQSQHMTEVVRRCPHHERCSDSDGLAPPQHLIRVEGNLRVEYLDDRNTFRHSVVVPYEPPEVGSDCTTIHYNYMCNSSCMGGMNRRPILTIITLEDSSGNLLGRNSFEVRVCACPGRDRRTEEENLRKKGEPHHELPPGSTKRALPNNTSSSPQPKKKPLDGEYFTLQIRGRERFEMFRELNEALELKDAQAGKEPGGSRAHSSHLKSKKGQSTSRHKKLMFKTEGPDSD

The target in the experiment is Cellular tumor antigen p53 (Homo sapiens) (UniProt P04637). Description: Primary qHTS for small molecule compounds that upregulate eGFP-tagged delta133p53alpha (in N-terminal) cells. (AID 2060322).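 For activation: series mostly up to about 56 µM; 0% = DMSO vehicle and 100% = reference activator.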 Note: nearly all actives have a fitted effect of over 75% in size. The conditions noted are these: NCI-H358 eGFP-delta133p53alpha fluorescence, 24 h; activation: active compounds read high. An outline of the steps:
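NCI-H358 cells pre-induced 24 h with 10 ng/ml doxycycline to express N-terminal eGFP-delta133p53alpha, then dosed 24 h at 37C without doxycycline; fixed, Hoechst-stained, GFP intensity by laser scanning cytometry, normalized to DMSO (0%) and 57.5 uM 5-azacytidine (100%).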
On the technique in general: qHTS replaces the single test concentration by a dilution series.
`N[C@@H](Cc1ccc(Oc2cc(I)c(O)c(I)c2)c(I)c1)C(=O)O`: the activation was 11.7%.

As for `CC(C)c1c(CN(C)C(C)Cc2ccccc2)n(C)n(-c2ccccc2)c1=O` (centres undefined), the activation was -14.2%.

In the case of `OCCOc1ccccc1`, the activation was -20.9%.

With `C=CCOC(Cn1ccnc1)c1ccc(Cl)cc1Cl` (centres undefined), the activation was 6.69%.

As to `COc1cc(CC(C)N)cc(OC)c1OC` (centres undefined), the activation was -10.7%.

`OCCCBr`: the activation is -36.8%.

With `C[C@]12CCC(=O)C=C1CC[C@@H]1[C@@H]2CC[C@]2(C)C(=O)CC[C@@H]12`, the activation is 7.34%.

Consider `C[C@@H]1CN(C2CCC(C#N)(c3ccc(F)cc3)CC2)CC[C@]1(C(=O)O)c1ccccc1` (some centres undefined), for which the activation was 10.7%.

Regarding `Fc1cc(Br)ccc1CBr`, the activation was -29.9%.

As to `CCS(=O)(=O)C(C)(C)S(=O)(=O)CC`, the activation was -5.86%.

Turning to `O=c1[nH]c2cc(Cl)ccc2n1C1CCNCC1`, the activation was 9.6%.

With `c1cc2ccc3cccc4ccc(c1)c2c34`, the activation was 0%.

Regarding `Cc1c(Cl)c(=O)oc2cc(OP(=O)(OCCCl)OCCCl)ccc12`, the activation is -15.9%.

For the compound `CCN(CC)Cc1nccn1-c1ccc([N+](=O)[O-])cc1C(=O)c1ccccc1Cl`, the activation is -4.18%.

Regarding `C1=C2CCCN[C@H]2[C@@H]2C[C@H]1[C@@H]1CCCCN1C2`, the activation is 1.08%.

For the compound `CN(C)CCc1c[nH]c2cccc(O)c12`, the activation was 15.3%.

As to `CC1N=C(N)OC1c1ccccc1` (centres undefined), the activation was -17.5%.

`CCN1CCCC1CNC(=O)C(O)(c1ccccc1)c1ccccc1` (centres undefined): the activation is -15.1%.

As for `C[C@]12CC[C@H]3[C@@H](CCC4=CC(=O)CC[C@@H]43)[C@@H]1CC[C@@H]2OC(=O)CCC1CCCCC1`, the activation was -13%.

On to `COP(=S)(OC)Oc1cc(Cl)c(Cl)cc1Cl`, for which the activation was -17.5%.

`COC(=O)c1cncn1C(C)c1ccccc1` (centres undefined): the activation was -29.3%.

As for `CNC(C)(C)Cc1ccccc1`, the activation is -3.35%.

Consider `COc1ccc2c3c1O[C@H]1[C@H](O)CC[C@H]4[C@@H](C2)N(C)CC[C@@]341`, for which the activation was 16.4%.

For `CN1CCC(O)(c2ccc(F)cc2)C(C(=O)c2ccc(F)cc2)C1` (centres undefined), the activation is -14.1%.

Regarding `C[C@@]12OC(=O)[C@]1([C@@H](O)[C@@H]1C=CCCC1)NC(=O)[C@H]2CCCl`, the Potency was 2.73 µM (active).

Take `CCOP(=S)(OCC)Oc1cc(C)nc(C(C)C)n1`: the activation is -8.37%.

With `C1CCC(NC2CCCCC2)CC1`, the activation was 7.53%.

Take `CN(C)CCc1c[nH]c2cccc(OP(=O)(O)O)c12`: the activation was -1.69%.

As to `COP(=S)(OC)Oc1ccc(S(=O)(=O)N(C)C)cc1`, the activation is 5.86%.

Turning to `CCCCCCCCCCCC[N+](C)(C)CCOc1ccccc1`, the Potency is 21.9 µM (active).

For `COc1cccc([C@@]2(O)CCCC[C@@H]2CN(C)C)c1`, the activation was 13.4%.

In the case of `C[C@]12Cc3nonc3C[C@@H]1CC[C@@H]1[C@@H]2CC[C@@]2(C)[C@H]1CC[C@]2(C)O`, the activation was 7.34%.

Take `CCN(CC)CCc1c[nH]c2ccccc12`: the activation was -8.47%.

For `COc1cc(C[C@@H](C)N)c(OC)cc1Br`, the activation was -17.5%.

`COc1cccc2c1[C@]13CCN(CC4CC4)[C@H](C2)[C@]1(OC)CCC(=O)C3`: the activation is -12%.

Turning to `CC(Cc1ccccc1)NCc1ccccc1Cl` (centres undefined), the activation is 16.4%.

Turning to `COc1ccc2[nH]cc(CCN(C(C)C)C(C)C)c2c1`, the activation was 23.2%.

Consider `CCN(C(C)=O)c1cccc(-c2ccnc3c(C#N)cnn23)c1`, for which the activation was -16.4%.

For the compound `CCOC(=O)CC(SP(=S)(OC)OC)C(=O)OCC` (centres undefined), the activation is -9.21% and 9.21%.
